The source made the active and inactive calls. Entries that show only a call come without a potency. Calls follow the shape of the full dose curve.
Target: Acetylcholinesterase (Homo sapiens) (UniProt P22303)
Test: Acetylcholinesterase (AChE) small molecule antagonists: enzyme-based qHTS assay with human liver microsomes (AID 1347399); also: nearly all actives have a fitted effect of over 60% in size
Settings: Potency: qHTS inhibition; outcome: qHTS inhibition; series mostly up to 115 µM
Method in brief: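 Recombinant human AChE (50 mU/mL in the enzyme mix) and human liver microsomes (0.25 mg/mL final) were preincubated with compound and NADPH (0.25 mg/mL final) for 30 min at 37 C. Acetylthiocholine/DTNB was then added; thiocholine was read colorimetrically after 10 min at room temperature.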

Acetylcholinesterase (Homo sapiens), sequence (P22303 whole entry, looked up): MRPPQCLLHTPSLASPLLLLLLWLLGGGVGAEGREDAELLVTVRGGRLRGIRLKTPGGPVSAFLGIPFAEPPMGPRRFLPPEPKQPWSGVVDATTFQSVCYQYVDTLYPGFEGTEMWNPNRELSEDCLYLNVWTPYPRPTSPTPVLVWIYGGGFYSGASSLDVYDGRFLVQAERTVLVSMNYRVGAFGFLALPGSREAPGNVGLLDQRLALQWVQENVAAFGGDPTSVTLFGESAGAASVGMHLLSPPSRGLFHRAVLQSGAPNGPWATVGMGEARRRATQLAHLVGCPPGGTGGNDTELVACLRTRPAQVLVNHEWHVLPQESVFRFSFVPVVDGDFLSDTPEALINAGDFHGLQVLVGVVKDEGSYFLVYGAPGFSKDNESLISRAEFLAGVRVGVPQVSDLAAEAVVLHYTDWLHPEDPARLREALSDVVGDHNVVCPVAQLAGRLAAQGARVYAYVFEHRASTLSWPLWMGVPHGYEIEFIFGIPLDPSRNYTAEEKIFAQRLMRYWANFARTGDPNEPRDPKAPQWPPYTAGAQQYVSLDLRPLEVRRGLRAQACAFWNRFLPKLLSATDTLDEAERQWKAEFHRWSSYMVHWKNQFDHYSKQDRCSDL

SMILES	Potency
O=C(O)c1cc(Cl)cc([N+](=O)[O-])c1Cl	inactive
Cc1ccc(=O)n(-c2ccccc2)c1	inactive
O=CN1CCOCC1	inactive
CC(C)=C1CC[C@@H](C)CC1=O	inactive
CCN(CC)CCNC(C(=O)OCCC(C)C)c1ccccc1 (stereo unspecified)	inactive
O=C(/C=C/c1ccc(O)c(O)c1)O[C@@H]1C[C@@](OC(=O)/C=C/c2ccc(O)c(O)c2)(C(=O)O)C[C@@H](O)[C@@H]1O	inactive
CC(C)O	inactive
CNCCS(=O)(=O)O	inactive
COP(=O)(O)OP(=O)(O)OC	inactive
SCCSCCS	inactive
O=C(O)c1ccccc1C(=O)Nc1ccc(S(=O)(=O)Nc2nccs2)cc1	inactive
CCC(CC)C(C)CCOC(C)=O (stereo unspecified)	inactive
CCCCCCCCC(=O)OCC(C)OC(=O)CCCCCCCC (stereo unspecified)	inactive
O=CN1CCCCC1	inactive
COc1ccnc(CS(=O)c2nc3ccc(OC(F)F)cc3[nH]2)c1OC (stereo unspecified)	inactive
CC(C)Nc1ccc(NC(C)C)c2c1C(=O)c1ccccc1C2=O	inactive
